Compounds with a hit are over-represented: about 4.7% of the library has one in this group of screens.
D1 PAM = human D1 dopamine receptor positive modulation; potentiation, % at 10 µM; HEK293 TREx D1 cells, calcium flux, dopamine EC20 potentiation; P21728; 0.036% of 360,000 active; in the data active = potentiation above about 30%; note: 0% is about no effect
Target sequence (P21728 whole entry, looked up): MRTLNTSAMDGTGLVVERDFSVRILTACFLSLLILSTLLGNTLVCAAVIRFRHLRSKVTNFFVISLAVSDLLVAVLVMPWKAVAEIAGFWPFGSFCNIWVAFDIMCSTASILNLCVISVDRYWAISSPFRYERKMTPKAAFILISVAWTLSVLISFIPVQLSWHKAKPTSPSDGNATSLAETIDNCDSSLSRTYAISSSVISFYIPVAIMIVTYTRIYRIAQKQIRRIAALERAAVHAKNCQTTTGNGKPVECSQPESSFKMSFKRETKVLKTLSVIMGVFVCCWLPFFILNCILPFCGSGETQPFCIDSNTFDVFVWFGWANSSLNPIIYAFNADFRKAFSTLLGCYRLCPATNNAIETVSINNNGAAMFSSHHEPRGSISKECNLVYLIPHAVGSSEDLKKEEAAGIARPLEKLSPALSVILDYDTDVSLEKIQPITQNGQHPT
TRHR ag = TRH receptor (human) agonism. AID 493084. activation, % at 2 µM. P34981. TRHR cells, calcium flux fluo-8, FDSS agonist mode. 0.18% of 360,000 active; note: 0% is about no effect
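In this calcium-flux screen, cells bearing human TRHR are dye-loaded with fluo-8, baselined for 10 cycles, then exposed to library compounds; positive kinetic calcium responses during the agonist phase mark hits, with TRH as control.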
D1 ag = human D1 receptor agonism; P21728; activation, % at 2 µM; 1% of 360,000 active; HEK293 T-REx D1 cells, calcium flux, agonist mode; AID 504660; note: 0% is about no effect
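Inducible HEK293 T-REx D1 cells, force-coupled to calcium signalling, were plated at 4000 cells/well with tetracycline and held overnight at 30 C. After no-wash calcium dye loading, compound-evoked calcium rise over 180 s flagged agonists.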
TRHR PAM = allosterically enhances the human TRH receptor; P34981; 0.66% of 360,000 active; TRHR cells, fluo-8 calcium fluorescence, EC20 TRH enhancement; enhancement, % at 2 µM; in the data active = enhancement above about 30%; note: 0% is about no effect
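Enhancer read-out: after compound pinning and an initial kinetic agonist-mode read, an EC20 of TRH (10 nM final) was injected and fluo-8 calcium signal (Ex 480/Em 530) followed at 1 s/cycle for 100 cycles in TRHR-expressing cells.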
D1 antagonist = antagonists of human D1 dopamine receptor; P21728; HEK293 TREx D1 cells, calcium flux, dopamine EC80; stronger effect = lower value; activity change, negative = inhibition, % at 10 µM; 3.2% of 360,000 active; in the data active = activity change below about -30%; note: % is set by controls: 0 for no effect and ±100 for the full control effect
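After overnight tetracycline induction at 30 C, force-coupled D1 HEK293 cells took up a no-wash calcium dye at room temperature. Compounds were added and monitored 180 s, and the response to EC80 dopamine was then recorded.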
* marks the source's active call; other numbers are inactive results; x = no result shown; ! = a repeat was not active. Cut-off read from the data, not from the text of the source, unless noted: active = activation above about 30%; inactive = the rest.

SMILES | D1 PAM | TRHR ag | D1 ag | TRHR PAM | D1 antagonist
COc1cccc(CNS(=O)(=O)c2c(C(=O)N3CCCC3)c(C)n(C)c2C)c1 | -1 | 0 | 1 | -5 | -12
Cc1cccc(NC(=O)Cn2c(=O)oc3cc(S(=O)(=O)NC4CCCC4)ccc32)c1 | -6 | 0 | 7 | 4 | -1
CC(=O)Nc1ccccc1-c1nc2ccccc2n(CC(=O)Nc2cccc(C)c2C)c1=O | -3 | 0 | 4 | -2 | 0
COc1cccc(C(=O)Nc2ccc3nc(SCC(=O)N4CCc5ccccc54)sc3c2)c1 | -2 | 1 | 8 | -3 | -38*
COc1ccc(C2=NOC(CN3C(=O)c4ccccc4S3(=O)=O)C2)cc1 (centres undefined) | -7 | 0 | 18 | -8 | -27
CCN(CC)c1ccc(/C=C(\C#N)C(=O)c2ccc(Br)cc2)cc1 | -10 | 109* | 259* | 7 | -48*
CC(=O)Nc1ccc(S(=O)(=O)N(C)C2CCN(C)CC2)cc1 | -2 | 0 | 3 | -4 | -2
C=CCn1c(SCc2ccc(F)cc2)nnc1-c1sc2nc(C)cc(C)c2c1N | -2 | -1 | 0 | 18 | -38*
COc1ccc(CNc2nc(-c3ccccc3)nn2C(=O)c2cccs2)cc1 | 0 | 9 | 37* | -6 | 9
Cc1ccc(NC(=O)CSc2nc3c(c(=O)[nH]2)CCC3)c(C)c1 | 8 | 0 | 2 | 13 | -5
CCCCN1C(=O)C(O)(CC(=O)c2ccc(C(C)(C)C)cc2)c2ccccc21 (centres undefined) | -5 | -1 | 28 | 2 | -49*
COc1ccc(N=C2NC(=O)/C(=C/c3ccc(O)c(OC)c3)S2)cc1 | -8 | 12 | 13 | 1 | -5
CC(=O)Nc1cccc(C(=O)N/N=C/c2cccc(C)n2)c1 | -3 | 1 | 3 | 0 | -11
COc1ccc(C(CC(=O)O)NC(=O)C2CCCCC2)cc1 (centres undefined) | -12 | 0 | 3 | 39* | 1
COc1cc2c(cc1OC)C(C1C(=O)CCCC1=O)N(C(=O)CCl)CC2 (centres undefined) | -2 | 0 | 0 | 3 | 3
CC(NCCC(c1ccccc1)c1ccccc1)c1ccccc1 (centres undefined) | 7 | 4 | 60* | -2 | 17
Cc1cc2c(s1)c1cnn(Cc3cccc(Cn4ncc5c6sc(C)cc6n(C)c5c4=O)c3F)c(=O)c1n2C | 7 | -1 | 2 | 2 | -14
c1ccc(SCCOCCN2CCc3ccccc3C2)cc1 | -9 | 0 | 3 | 6 | -48*
Cc1ccc(C(C)C)c(OCC(O)CN2CCc3ccccc3C2)c1 (centres undefined) | 0 | 1 | 27 | 5 | -8
COc1ccc2cc(C(N)=O)c(=Nc3ccccc3)oc2c1 | -2 | 0 | 1 | 8 | 1
O=C(NCCc1ccccc1)C(=O)NCC(c1ccco1)S(=O)(=O)c1cccs1 (centres undefined) | 3 | 0 | -2 | 0 | x
Cc1cc(C)c(S(=O)(=O)NCc2ccc3c(c2)cc(C)n3C)c(C)c1 | -8 | 0 | -2 | 5 | -37*
Cc1cc2nn(-c3ccc(F)cc3)nc2cc1N | 4 | -1 | 2 | 32* | 0
O=C(C1CC(=O)N(C2CCCC2)C1)N1CCN(c2ccccc2F)CC1 (centres undefined) | x | 0 | 5 | -2 | 11
COc1cccc(N(C(=O)c2snc(C(N)=O)c2N)C(C(=O)NCC2CCCO2)c2ccc(F)cc2)c1 (centres undefined) | x | 0 | 4 | -2 | -2
SMILES | D1 PAM | TRHR ag | D1 ag | TRHR PAM | D1 antagonist
O=C(Nc1ccc2c(c1)OCO2)Nc1cnccn1 | 1 | 0 | 2 | -3 | -8
O=S(=O)(Nc1cccc(C(F)(F)F)c1)c1ccc(NS(=O)(=O)c2ccc3c(c2)OCCO3)cc1 | 1 | 0 | 2 | 1 | 9
CC(=O)Nc1ccc(OCC(O)CN2CCN(S(=O)(=O)c3ccc(NC(C)=O)cc3)CC2)cc1 (centres undefined) | 5 | 0 | 3 | 4 | -34*
O=C1C=C(c2cccc3c2sc2ccccc23)C[C@@H](c2ccc(F)cc2)C1 | 6 | 1 | 3 | 6 | x
O=C(COC(=O)c1cccc(S(=O)(=O)N2CCCC2)c1)Nc1ccccc1C(F)(F)F | -3 | 0 | 8 | -9 | -33*
O=C(NC1CC(=O)N(c2cccc(F)c2)C1)c1ccc(S(=O)(=O)N2CCCC2)cc1 (centres undefined) | 0 | 0 | 3 | 0 | x
Cc1cc(C)c(C(=O)COC(=O)Cn2c(C)csc2=O)cc1C | -11 | 0 | 3 | 3 | -36*
Cc1ccc2nc(N3CCC(C(=O)NCc4ccc(F)cc4)CC3)[nH]c2c1 | 3 | 0 | 1 | 3 | -10
Nc1cc(=O)nc(SCC(=O)Nc2ccc(F)cc2)n1-c1ccccc1Cl | -4 | 1 | 1 | 9 | 3
CCOC(=O)[C@H]1[C@H]2COc3ccc(Cl)cc3[C@@H]2N2C(=O)c3cc(F)ccc3NC(=O)[C@@]12C | 4 | 0 | 31* | 1 | 7
CC(C)CCNC(=O)c1cc(-c2ccc(Br)s2)nc2ccccc12 | 0 | 1 | 8 | 2 | -9
Cc1cnc(NS(=O)(=O)c2ccc(Cl)cc2)c(Br)c1 | -1 | -1 | 1 | 3 | -38*
CN1CCC(=NOc2ccc([N+](=O)[O-])cc2)CC1 | -9 | 2 | 11 | -6 | -52*
CCCCCCCCCCCC(=O)NC(C(=O)O)C(O)c1ccccc1 (centres undefined) | 17 | -1 | 374* | -1 | -3
CNC(=O)C1CCC(Cn2c(=O)c3sccc3n(CC(=O)NCc3ccccc3)c2=O)CC1 (centres undefined) | -7 | 1 | 3 | -5 | 5
CCOc1ccc(Cn2nnc(C(=O)NCCc3ccc(Cl)cc3)c2N)cc1 | x | 0 | 1 | -3 | -37*
CCCn1c(N)c(N2CCCCC2)c(=O)n(CC(=O)Nc2ccc(OC(F)(F)F)cc2)c1=O | 4 | 0 | 0 | 13 | -30*
CC(C)c1ccc(C2NC(=O)NC3=C2CCc2ccccc23)cc1 (centres undefined) | 0 | -1 | 3 | 8 | -3
CC(=Nc1ccc(C)cc1)c1sc2ccccc2c1O | -8 | 19 | 61* | -6 | -22
Cc1cc(NC(=O)c2c(-c3c(Cl)cccc3Cl)noc2C)n(C)n1 | -11 | 0 | 3 | 13 | -50*
CCc1ccc(C(=O)c2cn(CC(=O)Nc3ccc4c(c3)OCO4)c3ccc(CC)cc3c2=O)cc1 | -4 | 1 | 2 | -2 | -19
Cc1cc(C)cc(NC(=S)N2CCC(N(C)CC3CCCO3)CC2)c1 (centres undefined) | -1 | 0 | 0 | 12 | 10
CCc1ccc(S(=O)(=O)c2cnc3ccc(OC)cc3c2N2CCCC(C)C2)cc1 (centres undefined) | -9 | 0 | 7 | 2 | -56*

Screens: PubChem, National Center for Advancing Translational Sciences (NCATS)
